Laboratory results reported in PubChem BioAssay.
Active and inactive are the calls of the source.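 How the source made its calls, unless noted: active means z-score of at least 1.8 in each of two replicates, scored against plate mean and spread of sample wells; inactive means the rest.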

Legend:
[1] = viability loss with induced miR-34 in A549 – imaging, A549 dox-inducible miR-34, nuclei and caspase counts, primary screen (AID 1347080;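 active means compounds whose cell count with miR-34 switched on is under 0.7 times the count with it off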; further: test concentration not given here); details: A549 miR-34 inducible, Hoechst nuclei count, 48 h
[2] = galactose survival enhancers in mitochondrial complex I cybrids – cell-based, galactose medium, ATP luminescence, primary screen (AID 1645843); details: complex I mutant cybrid cells, 72 h, stronger effect = higher value;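 further: positive z means more ATP and so rescue of galactose-driven cybrid death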
[3] = stronger effect = lower value, cell number ratio, induced over uninduced
[4] = measured here: relative caspase fold change +Dox/-Dox
[5] = measured here: total cells with miR-34 induction, stronger effect = lower value
[6] = measured here: total cells without miR-34 induction

SMILES | fold change [1, 3] | fold change [1, 4] | cell count [1, 5] | cell count [1, 6] | z-score [2]
CCC1OC(=O)C(C)C(=O)C(C)C(OC2OC(C)CC(N(C)C)C2O)[C@](C)(OC)CC(C)C(=O)C(C)C2N(CCCCn3cnc(-c4cccnc4)c3)C(=O)O[C@]12C (stereo not given in full) | 0.904 (inactive) | 0.557 | 7630 | 8440 | 0 (inactive)
O=C(OC1C(Oc2ccccc2COC(=O)C2(O)C=CCCC2=O)OC(CO)C(O)C1O)c1ccccc1 (stereo not given) | 0.897 (inactive) | 1.99 | 1640 | 1830 | -1.2 (inactive)
C[C@]12CC(O)C3C(CCC4=CC(=O)CC[C@@]43C)C1CCC2C(=O)CO (stereo not given in full) | 0.859 (inactive) | 2.3 | 7080 | 8240 | 0.21 (inactive)
CCCCC(=O)N(Cc1ccc(-c2ccccc2-c2nn[nH]n2)cc1)C(C(=O)O)C(C)C (stereo not given) | 0.925 (inactive) | 1.23 | 9560 | 10300 | 1.69 (inactive)
CC1(C)SC2C(N=CN3CCCCCC3)C(=O)N2C1C(=O)O (stereo not given) | 0.941 (inactive) | 1.42 | 9640 | 10200 | 0.33 (inactive)
CC(=O)O[C@@]12COC1CC(O)[C@@]1(C)C(=O)C(O)C3=C(C)C(OC(=O)C(O)C(NC(=O)OC(C)(C)C)c4ccccc4)C[C@](O)(C(OC(=O)c4ccccc4)C21)C3(C)C (stereo not given in full) | 1.14 (inactive) | 1.25 | 3410 | 2990 | -1.09 (inactive)
CC[C@]1(O)CC2CN(CCc3c([nH]c4ccccc34)[C@@](C(=O)OC)(c3cc4c(cc3OC)N(C)C3[C@@](O)(C(N)=O)C(O)[C@]5(CC)C=CCN6CC[C@]43C65)C2)C1 (stereo not given in full) | 0.722 (inactive) | 1.09 | 1070 | 1480 | -1.19 (inactive)
CN1C(=O)CCC1c1cccnc1 (stereo not given) | 0.988 (inactive) | 2.52 | 9830 | 9950 | 0.965 (inactive)
COc1cc(CNC(=O)CCCCC=CC(C)C)ccc1O | 0.954 (inactive) | 2.14 | 9660 | 10100 | 0.315 (inactive)
CC1COc2c(C3(N)CC3)c(F)cc3c(=O)c(C(=O)O)cn1c23 (stereo not given) | 0.951 (inactive) | 1.6 | 9830 | 10300 | 0.395 (inactive)
CNC(=O)[C@H]1O[C@@H](n2cnc3c(NCc4ccc(I)cc4)nc(Cl)nc32)[C@H](O)[C@@H]1O | 1.02 (inactive) | 1.05 | 5610 | 5510 | 1.29 (inactive)
CC(C)(C)C(O)C=Cc1ccc2c(c1)OCO2 (stereo not given) | 1.46 (inactive) | 0.768 | 8470 | 5780 | -0.12 (inactive)
C=CCc1ccccc1OCC(O)CN[C@]1(C)CCC[C@H](C(C)(C)NC(=O)CBr)C1 (stereo not given in full) | 0.814 (inactive) | 1.93 | 70 | 86 | -1.52 (inactive)
CC=C1C2C=C(C)C[C@]1(N)c1ccc(=O)[nH]c1C2 | 0.883 (inactive) | 1.22 | 10100 | 11400 | 0.9 (inactive)
